Consider 5 compounds from PubChem BioAssay.

The test system of test [1] is Wnt5a (protein binding on small-molecule microarray). Kind of test: small molecules binding Wnt5a protein – biophysical, small-molecule microarray, 635/667 nm fluorescence, primary screen (AID 1142).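 Note: fluorescence read at 667 nm with signal to noise per printed feature.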 The following applies: 635 nm fluorescence, higher = more signal.
Test [2] is described as follows: ATP-based viability of Huh7 replicon cells – cell-based, CellTiter-Glo luminescence, basal, 48 h, cytotoxicity control for HCV replication inhibitor project, primary screen (AID 1143).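 Note: Huh7 hepatoma cells carrying a hepatitis C replication reporter with no stimulus; test concentration not given here.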 As to conditions: higher = more signal, called active from +8 up or from −8 down. In general terms: Replicon systems follow genome replication, usually without infectious particles.
Test [3] is described as follows: Pseudomonas biofilm growth suppression – PAO1 strain, BacTiter-Glo luminescence, LB-PBS, primary screen (AID 1144). The following applies: P. aeruginosa PAO1 biofilm, 12 h, higher = more signal.
Test [4] is described as follows: basal CRE-LacZ reporter activity in PC12 – cell-based, unstimulated, primary screen (AID 1145). The following applies: no forskolin, luminescence, 4.5 h, higher = more signal, called active from +8 up or from −8 down.
A short description of test [5]: forskolin-driven CRE-LacZ activity in PC12 – cell-based, CRE-LacZ reporter, forskolin-stimulated, primary screen (AID 1146).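 Note: PC12 cells with 6xCRE LacZ reporter stimulated by forskolin 10 µM; beta-galactosidase reporter signal reflecting CREB driven transcription.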 As to conditions: luminescence, 4.5 h, higher = more signal, called active from +8 up or from −8 down.
Test [6] has as its target Streptavidin (Streptomyces avidinii) (UniProt P22629). Briefly: compounds binding control protein streptavidin – biophysical, small-molecule microarray, 635/667 nm fluorescence, artefact control for SMM compound annotation, primary screen (AID 1147).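 Note: signal reflects streptavidin binding to arrayed compounds as a control protein.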 As to conditions: higher = more signal.
Test [7] can be described thus: probe aInhba binding on compound microarray – biochemical, small-molecule microarray, 635/667 nm fluorescence, primary screen (AID 1148).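 Note: score merges 667nm spot fluorescence with signal-to-noise for antibody binding to printed compounds.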 The following applies: higher = more signal.
The target of test [8] is Torsin-1A (Homo sapiens) (UniProt O14656). Kind of test: TOR1A wild-type binding on microarray – cell lysate, small-molecule microarray, lysate, 635/667 nm, primary screen (AID 1149). As to conditions: COS7 hTOR1A-WT lysate, 635 nm fluorescence, higher = more signal.
Test [9] has the same target. Kind of test: torsin A mutant lysate binding on microarrays – cell lysate, small-molecule microarray, COS7 lysate, 635/667 nm fluorescence, primary screen (AID 1150).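 Note: score pools 667 nm emission and signal to noise measuring lysate protein binding.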 The following applies: COS7 hTOR1A mutant lysate, 635 nm fluorescence, higher = more signal.
Test [10] deals with Sonic hedgehog protein (Shh). Kind of test: Sonic hedgehog microarray binding compounds – biochemical, small-molecule microarray, 635/667 nm fluorescence, primary screen (AID 1151).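 Note: Shh protein binding to compounds spotted on small-molecule microarray slides; score combines spot fluorescence intensity with signal-to-noise across triplicate slides.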 As to conditions: 635 nm fluorescence, higher = more signal.
Test [11] in a line: optical density shifts of acrAB sulA E. coli – strain DRC41, OD650, 48 h, E. coli filamentation inducer project, primary screen (AID 1152).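 Note: E. coli MC1000 strain DRC41 lacking acrAB efflux pump and sulA.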 As to conditions: higher = more signal, called active from +8 up or from −8 down.
Test [12] is described as follows: probe aLefty1 binding on compound microarray – biochemical, small-molecule microarray, 635/667 nm fluorescence, primary screen (AID 1153).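 Note: score merges spot fluorescence with signal-to-noise ratio from the scanned slide images.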 As to conditions: higher = more signal.
The nature of test [13]: plasmodial surface anion channel blockers, osmotic lysis – cell-based, P. falciparum Indochina, OD700, 1 h, primary screen (AID 1154). As to conditions: P. falciparum Indochina infected RBC osmotic lysis, higher = more signal, called active from +8 up or from −8 down.
A short description of test [14]: plasmodial surface anion channel blockers, osmotic lysis – cell-based, P. falciparum Indochina, OD700, 2 h, primary screen (AID 1155).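 Note: lysis reports solute entry through the parasite surface anion channel PSAC.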 As to conditions: P. falciparum Indochina infected erythrocytes, higher = more signal, called active from +8 up or from −8 down.
The nature of test [15]: changes in parasitized red cell lysis, either direction – P. falciparum Indochina, OD700, 3 h, PSAC antagonist project, primary screen (AID 1156). As to conditions: P. falciparum-infected erythrocytes, osmotic lysis, higher = more signal, called active from +8 up or from −8 down.
A short description of test [16]: plasmodial surface anion channel blockers, osmotic lysis – cell-based, P. falciparum Indochina, OD700, 18 h, primary screen (AID 1157). As to conditions: P. falciparum Indochina infected erythrocytes, osmotic lysis OD700, 18 h; higher = more signal, called active from +8 up or from −8 down.
Test [17] is described as follows: S6 kinase pathway phospho-S6 level changes – cell-based, A549, cytoblot, luminescence, serum-stimulated, primary screen (AID 1158).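 Note: serum-stimulated A549 lung adenocarcinoma cells; signal is phosphorylated S6 detected by cytoblot immunostaining with HRP secondary.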 As to conditions: 5 h, higher = more signal.
The target in test [18] is NADPH oxidase 2 (Homo sapiens) (UniProt P04839). Briefly: compounds shifting NOX2 Amplex Red fluorescence – cell-based, HEK293-NOX2, PMA-stimulated, NOX inhibitor project, primary screen (AID 1159). Note: test concentration not given here. The following applies: 45 min, higher = more signal, called active from +8 up or from −8 down.
Test [19] has as its target NADPH oxidase 4 (Homo sapiens) (UniProt Q9NPH5). Briefly: compounds shifting NOX4 Amplex Red fluorescence – cell-based, HEK293-NOX4, tetracycline-induced, NOX inhibitor project, primary screen (AID 1160). The following applies: HEK293-NOX4, Amplex Red H2O2 fluorescence, 45 min; higher = more signal, called active from +8 up or from −8 down.
Test [20] has as its target NADPH oxidase 5 (Homo sapiens) (UniProt Q96PH1). Kind of test: compounds shifting NOX5 Amplex Red fluorescence – cell-based, HEK293-NOX5, NOX inhibitor project, primary screen (AID 1161). As to conditions: HEK293-NOX5, ionomycin, 45 min, higher = more signal.

The source made the active and inactive calls. Unless noted, the rule behind the calls is not given here.

NADPH oxidase 2 (Homo sapiens), sequence (P04839 whole entry, looked up): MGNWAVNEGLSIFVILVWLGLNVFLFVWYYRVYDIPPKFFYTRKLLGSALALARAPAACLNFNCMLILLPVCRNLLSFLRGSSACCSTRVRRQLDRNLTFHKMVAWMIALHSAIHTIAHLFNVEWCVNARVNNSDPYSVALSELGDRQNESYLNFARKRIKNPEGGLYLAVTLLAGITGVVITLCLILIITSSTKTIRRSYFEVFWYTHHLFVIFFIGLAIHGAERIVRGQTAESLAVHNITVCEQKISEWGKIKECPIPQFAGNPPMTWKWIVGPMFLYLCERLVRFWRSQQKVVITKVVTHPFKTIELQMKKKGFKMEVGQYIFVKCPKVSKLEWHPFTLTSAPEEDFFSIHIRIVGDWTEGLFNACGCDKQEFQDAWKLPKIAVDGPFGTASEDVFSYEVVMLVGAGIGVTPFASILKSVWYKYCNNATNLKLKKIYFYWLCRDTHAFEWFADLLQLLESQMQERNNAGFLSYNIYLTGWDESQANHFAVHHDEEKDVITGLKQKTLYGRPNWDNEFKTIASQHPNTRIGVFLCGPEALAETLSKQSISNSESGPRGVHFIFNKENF
NADPH oxidase 5 (Homo sapiens), sequence (Q96PH1 whole entry, looked up): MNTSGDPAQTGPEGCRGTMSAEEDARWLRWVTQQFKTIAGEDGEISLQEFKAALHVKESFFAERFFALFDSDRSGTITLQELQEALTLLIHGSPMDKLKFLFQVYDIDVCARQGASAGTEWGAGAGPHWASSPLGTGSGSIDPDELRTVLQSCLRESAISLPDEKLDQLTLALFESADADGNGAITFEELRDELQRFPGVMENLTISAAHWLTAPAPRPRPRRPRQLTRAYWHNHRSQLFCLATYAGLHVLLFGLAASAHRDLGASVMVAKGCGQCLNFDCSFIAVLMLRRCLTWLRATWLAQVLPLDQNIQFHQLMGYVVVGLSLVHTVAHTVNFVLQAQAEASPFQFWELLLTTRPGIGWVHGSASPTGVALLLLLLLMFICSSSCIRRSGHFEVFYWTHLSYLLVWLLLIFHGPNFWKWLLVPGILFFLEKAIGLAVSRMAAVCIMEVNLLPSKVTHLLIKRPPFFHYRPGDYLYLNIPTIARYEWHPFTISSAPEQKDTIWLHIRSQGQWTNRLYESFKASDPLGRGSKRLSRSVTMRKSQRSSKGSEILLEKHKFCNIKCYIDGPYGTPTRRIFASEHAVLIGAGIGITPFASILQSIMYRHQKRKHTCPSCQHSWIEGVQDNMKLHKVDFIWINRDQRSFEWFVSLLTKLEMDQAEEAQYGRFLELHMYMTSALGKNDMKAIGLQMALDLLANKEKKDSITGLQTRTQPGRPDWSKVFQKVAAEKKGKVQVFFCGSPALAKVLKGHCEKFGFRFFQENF
NADPH oxidase 4 (Homo sapiens), sequence (Q9NPH5 whole entry, looked up): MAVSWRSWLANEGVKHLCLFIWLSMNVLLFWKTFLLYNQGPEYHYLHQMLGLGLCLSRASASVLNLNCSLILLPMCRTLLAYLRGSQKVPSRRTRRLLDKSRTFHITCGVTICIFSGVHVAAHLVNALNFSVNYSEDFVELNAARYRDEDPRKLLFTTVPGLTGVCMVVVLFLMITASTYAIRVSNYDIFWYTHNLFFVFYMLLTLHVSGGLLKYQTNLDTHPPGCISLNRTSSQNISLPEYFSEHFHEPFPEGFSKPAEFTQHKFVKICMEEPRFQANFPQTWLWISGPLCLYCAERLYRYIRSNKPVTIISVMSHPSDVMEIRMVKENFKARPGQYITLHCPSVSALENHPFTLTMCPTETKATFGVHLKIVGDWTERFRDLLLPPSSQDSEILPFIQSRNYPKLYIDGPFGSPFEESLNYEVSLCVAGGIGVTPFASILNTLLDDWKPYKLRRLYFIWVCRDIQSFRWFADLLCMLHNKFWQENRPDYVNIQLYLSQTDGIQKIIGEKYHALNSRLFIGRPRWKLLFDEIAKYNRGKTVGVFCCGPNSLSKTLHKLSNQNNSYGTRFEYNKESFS
Torsin-1A (Homo sapiens), sequence (O14656 whole entry, looked up): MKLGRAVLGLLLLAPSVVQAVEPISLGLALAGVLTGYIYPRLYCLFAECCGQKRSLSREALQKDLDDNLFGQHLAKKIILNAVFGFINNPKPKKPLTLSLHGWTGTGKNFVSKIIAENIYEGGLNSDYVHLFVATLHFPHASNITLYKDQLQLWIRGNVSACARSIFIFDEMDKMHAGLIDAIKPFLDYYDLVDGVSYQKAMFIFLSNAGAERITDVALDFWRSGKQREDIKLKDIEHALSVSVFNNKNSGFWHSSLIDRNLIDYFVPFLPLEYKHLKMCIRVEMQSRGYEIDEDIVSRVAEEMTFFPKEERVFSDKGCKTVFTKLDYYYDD
Streptavidin (Streptomyces avidinii), sequence (P22629 whole entry, looked up): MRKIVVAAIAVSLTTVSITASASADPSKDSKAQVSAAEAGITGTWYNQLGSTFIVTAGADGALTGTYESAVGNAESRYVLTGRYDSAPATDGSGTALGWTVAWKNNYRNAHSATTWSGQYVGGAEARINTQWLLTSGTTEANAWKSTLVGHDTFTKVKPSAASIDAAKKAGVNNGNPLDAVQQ

As to `COc1ccc(C#Cc2ccc3c(c2)[C@]2(C(=O)N3)[C@H](C(=O)Nc3nc4ccccc4s3)[C@H]3C(=O)O[C@H](c4ccccc4)[C@H](c4ccccc4)N3[C@@H]2c2ccc(O)cc2)cc1`, the composite z-score in [1] came to 0.823; in [6], 2.25; in [7], 1.43; in test [8], 1.41; in test [9], 0.903; in test [10] it was 2.02. The composite z-score in test [12] worked out at 1.1. The z-score in test [2] is -1.3 (inactive); in test [3] it was -0.782 (inactive); in test [4], 0.0653 (inactive); in test [5], -0.0135 (inactive); in test [11] it was 0.663 (inactive); in test [13], -0.383 (inactive). Also, the z-score in test [14] was 0.53 (inactive); in test [15] it was -6.71 (inactive); in test [16], 0.957 (inactive); in test [17], -0.249; in [18] it was 0.548 (inactive); in [19] it was 0.792 (inactive). Further, the z-score in [20] was -2.5.
With `O=C1O[C@@H](c2ccccc2)[C@@H](c2ccccc2)N2[C@@H](c3ccccc3OCCO)[C@]3(C(=O)Nc4ccc(C#CC5=CCCCC5)cc43)[C@@H](C(=O)N3CCCCCCC3)[C@H]12`, the composite z-score in test [1] turned out to be 2.24; in test [6], 3.51; in test [7] it was 2.23; in test [8] it was 2.81; in test [9], 2.9; in test [10], 1.22. In test [12], this compound yielded a composite z-score of 2.96. Also, the z-score in [2] is -4.53 (inactive); in [3], 0.189 (inactive); in test [4], -0.203 (inactive); in test [5] it was 0.188 (inactive); in test [11], -0.511 (inactive); in test [13], -0.0047 (inactive). The z-score in [14] is 0.0859 (inactive); in [15], -0.339 (inactive); in test [16] it was 0.68 (inactive); in test [17] it was -0.359; in test [18], 0.624 (inactive); in test [19] it was 0.55 (inactive). In [20], the z-score was -0.797.
Regarding `CC1(C)[C@@H]2CC(C(O)C3C=CC4C(=O)N(c5ccccc5)C(=O)C4N3Nc3ccc([N+](=O)[O-])cc3)=C[C@H]1C2` (stereo not given in full), the composite z-score in test [1] came out at 0.909; in test [6], 1.18; in test [7], 0.0179; in [8], 1.18; in test [9] it was 0.537; in test [10] it was 0.808. The compound also showed a composite z-score in test [12] of 0.404. Also, the z-score in test [2] is -1.2 (inactive); in test [3], -0.88 (inactive); in [4] it was 0.323 (inactive); in test [5], 0.617 (inactive); in test [11], -1.03 (inactive); in test [13], 14.3 (active). Besides, the z-score in [14] is 2.98 (inactive); in test [15], 2.92 (inactive); in test [16], 1.56 (inactive); in [17], -0.539; in test [18], -0.0932 (inactive); in test [19], -1.02 (inactive). The z-score in test [20] is -2.02.
Turning to `COc1cc2c(cc1O)C(C1CC1)N(Cc1sc3ccccc3c1Cl)CC2` (stereo not given), the composite z-score is -0.207 in [1]; 0.583 in test [6]; -0.024 in [7]; 1.45 in test [8]; 0.982 in [9]; -0.206 in test [10]. The same compound showed a composite z-score in [12] of -0.0162. Besides, the z-score in test [2] is -5.05 (inactive); in test [3], 1.26 (inactive); in test [4] it was -0.671 (inactive); in test [5], 1.82 (inactive); in test [11], -1.54 (inactive); in [13] it was 13.1 (active). The z-score in [14] is 3.41 (inactive); in test [15] it was -0.449 (inactive); in test [16], 1.33 (inactive); in test [17] it was -0.0956; in test [18] it was -4.57 (inactive); in test [19], -2.68 (inactive). The z-score in [20] is -3.45.
For `[N-]=[N+]=Nc1ccccc1[C@H]1OC(c2ccc(OCCCO)cc2)=N[C@@]1(CCS(=O)(=O)c1ccccc1)C(N)=O`, the composite z-score in test [1] was found to be 0.79; in [6], 0.751; in test [7], 0.668; in test [8], 0.875; in test [9], 0.356; in test [10] it was 0.176. This compound also gave a composite z-score in [12] of 0.138. The z-score in test [2] is -1.26 (inactive); in test [3], -0.563 (inactive); in [4] it was 0.96 (inactive); in test [5] it was -1.12 (inactive); in test [11] it was 0.613 (inactive); in test [13], 32 (active). In addition, the z-score in [14] was 28.1 (active); in test [15], 1.48 (inactive); in [16], 2.16 (inactive); in test [17], -0.0187; in test [18] it was 0.178 (inactive); in [19], 0.067 (inactive). For the same compound, the z-score in test [20] is -0.909.
